TsaE inh – displaces an ADP probe from E. coli YjeE (TsaE) | Potency, µM | P0AF67 | purified YjeE enzyme, qHTS inhibition assay | 71,000 tested, 0.05% active | AID 605
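Fluorescence polarization of a BODIPY Texas Red–ADP probe (2 uM) bound to purified YjeE (10 uM) was read after 15 min room-temperature incubation with compounds. Loss of polarization marks inhibitors; ADP serves as titrated control.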
BRCT PPI green – blocks human BRCA1 BRCT binding to phosphopeptide, green readout; BRCA1 BRCT-phosphopeptide binding, green fluorescence polarization; Potency, µM (titrated, usually from 76.9 µM), inactives show at the highest dose activity change, negative = inhibition, most hits filed as inhibitors; 75,000 tested, 0.05% active;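 also: potency is read from the fitted curve at half-maximal effect; plate controls were peptide without protein for full effect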
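Compounds were incubated for 12 min at room temperature with a complex of 100 nM fluorescein-tagged pBACH1 decapeptide and 250 nM His-tagged BRCT protein. Buffer was phosphate pH 7.3 with EDTA, DTT and Tween 20. Disruption of binding lowers the polarization signal.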
Pol III holo inh – DNA polymerase III holoenzyme inhibition. Potency, µM (doses to about 57.1 µM), without a hit: top-dose activity change, negative = inhibition. reconstituted DNA polymerase III holoenzyme replication, biochemical. 71,000 tested, 0.25% active; also: potency is read from the fitted curve at half-maximal effect; % is scaled to controls: 0 for no effect and ±100 for the full control effect
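Reconstituted *E. coli* holoenzyme (0.35 nM Pol III, 1 nM beta, 154 nM SSB, 2 nM primase) was preincubated with compound for 15 min at RT. Synthesis on 1.4 nM ssM13Gori ran 35 min, then was stopped with PicoGreen/EDTA and read as dsDNA fluorescence.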
BRCT PPI red – BRCT-phosphoprotein interaction inhibition (red fluorophore); AID 892; Potency, µM (doses to about 76.9 µM), for inactives: at the top dose activity change, negative = inhibition, usual class: inhibitors; 75,000 tested, 0.03% active; BRCT-phosphopeptide binding, red fluorescence polarization; also: % is scaled to controls: 0 for no effect and ±100 for the full control effect
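Fluorescence polarization: 100 nM His-tagged BRCA1 BRCT with 100 nM TAMRA-labelled phospho-BACH1 decapeptide, phosphate buffer pH 7.3 with 150 mM NaCl, DTT, 0.01% Tween 20; 12 min RT. Binding inhibition seen as FP decrease.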
Tau filament bind – tau filament binding | recombinant tau filaments, thioflavin S fluorescence, 15 h; filaments grown with octadecylsulfate alongside compound | P10636 | Potency, µM (top dose mostly 57.1 µM), for the others: top-dose activity change, negative = inhibition | 71,000 tested, 2% active;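 also: potency is read from the fitted curve at half-maximal effect; % is scaled to controls: 0 for no effect and ±100 for the full control effect; actives lower thioflavin S fluorescence by blocking filaments or displacing dye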
Target sequence (P10636 whole entry, looked up): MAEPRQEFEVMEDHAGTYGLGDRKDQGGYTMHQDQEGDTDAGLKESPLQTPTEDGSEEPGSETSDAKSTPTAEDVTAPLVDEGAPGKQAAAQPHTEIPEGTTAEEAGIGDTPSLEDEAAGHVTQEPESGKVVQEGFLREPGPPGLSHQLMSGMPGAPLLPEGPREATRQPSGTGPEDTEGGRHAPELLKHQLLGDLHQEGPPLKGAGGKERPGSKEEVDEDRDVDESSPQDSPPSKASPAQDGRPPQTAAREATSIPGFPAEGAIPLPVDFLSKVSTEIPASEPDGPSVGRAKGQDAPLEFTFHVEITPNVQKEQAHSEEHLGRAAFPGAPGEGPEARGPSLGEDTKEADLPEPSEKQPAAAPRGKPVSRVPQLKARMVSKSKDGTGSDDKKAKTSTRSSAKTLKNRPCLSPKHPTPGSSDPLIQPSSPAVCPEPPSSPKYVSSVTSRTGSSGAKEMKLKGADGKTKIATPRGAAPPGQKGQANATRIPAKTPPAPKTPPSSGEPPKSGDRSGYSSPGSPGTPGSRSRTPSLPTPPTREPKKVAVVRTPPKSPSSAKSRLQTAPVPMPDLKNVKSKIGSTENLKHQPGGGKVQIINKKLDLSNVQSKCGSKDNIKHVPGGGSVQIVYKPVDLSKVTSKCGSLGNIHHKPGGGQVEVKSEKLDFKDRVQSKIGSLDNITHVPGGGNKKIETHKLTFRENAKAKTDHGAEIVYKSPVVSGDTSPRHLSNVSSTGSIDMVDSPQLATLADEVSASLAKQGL
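ThS-based fibril read: tau 1 uM final, inducer ODS 30 uM final, 37 C for 15 h, ex 450/em 510 nm.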
Hsp90 Hop PPI – changes Hsp90-Hop TPR2A binding signal, up or down | AlphaScreen TPR2A-His6 binding biotin-Hsp90 C-terminal peptide | Potency, µM (titrated, usually from 57 µM), inactives show at the top dose activity change, negative = inhibition | 71,000 tested, 0.44% active | AID 595; active = well fitted curve in either direction with a large enough effect; inconclusive = small, poorly fitted or top-dose-only effect, or another doubt; also: potency is read from the fitted curve at half-maximal effect; % is scaled to controls: 0 for no effect and ±100 for the full control effect
Starred values were filed as active, the others as inactive; i = inactive; ? = inconclusive; . = no result given; [ ] = another dose, or the depositor's remark. Compounds with a hit are over-represented: about 2.4% of the library has one in this group of screens. Unless noted, calls follow the shape of the dose curve; as a rule, active = well fitted curve in the direction sought with a large enough effect; inconclusive = small, poorly fitted or top-dose-only effect, or another doubt; inactive = no such curve, though single readings can be large; an effect the other way counts as inactive or inconclusive.

SMILES	TsaE inh	BRCT PPI green	Pol III holo inh	BRCT PPI red	Tau filament bind	Hsp90 Hop PPI
Cc1nc(N=Nc2ccc(S(=O)(=O)O)cc2S(=O)(=O)O)c(COP(=O)(O)O)c(C=O)c1O	i	-3.7%	-8.5%	-7.0%	39.0%	-0.5%
CCc1ccccc1O	i	-0.6%	-7.1%	1.1%	-8.0%	-2.6%
CCOC(=O)Nc1ccc2c(c1)Nc1ccccc1S2	i	-1.7%	4.6%	-0.4%	?	?
COc1ccc(-c2nnc(SCC(=O)Nc3cccc(Cl)c3)o2)cc1	i	-2.0%	-3.0%	0.2%	133.8%	1.3%
COc1ccc2c(c1)Cc1sc(NC(=O)c3cccs3)nc1-2	i	-4.6%	-6.3%	1.0%	25.1µM*	-6.1%
O=C(O)c1ccccc1NS(=O)(=O)c1ccc(Cl)c(Cl)c1	.	2.5%	.	-1.8%	.	.
COCCn1c(-c2ccco2)nc2nc3ccccc3nc21	i	0.5%	-6.1%	0.9%	-15.2%	-1.6%
Cc1ccccc1Cn1c(=N)n(CC(O)c2ccco2)c2ccccc21 (configuration not stated)	i	-2.3%	-7.5%	-0.6%	15.8µM*	-4.8%
CCn1c2ccccc2c2nnc(SCc3ccccc3)nc21	i	-0.5%	-2.8%	0.2%	-22.5%	-6.5%[2.3 µM]
CCN1CCN(C(=O)c2cnn3c(C(F)F)cc(-c4ccc(C)cc4)nc23)CC1	i	-0.7%	-2.2%	-3.1%	20µM*	-1.6%
O=S(=O)(O)n1ccnc1 (tested in a mixture with another compound)	i	0.3%[15.4 µM]	-0.1%[11.4 µM]	0.1%[15.4 µM]	1.8%[11.4 µM]	-2.5%[11 µM]
CN1CCN(C(=O)c2cnn3c(C(F)(F)F)cc(-c4ccc5c(c4)OCO5)nc23)CC1	i	-1.8%	1.8%	0.8%	-9.4%	-1.2%
Nc1[nH]nc2nc3ccccc3nc12	i	-0.9%	-9.0%	0.0%	39.8µM*	-7.7%
CCCN=Cc1sc2ccc(OCC)cc2c1O	i	-0.2%	2.2%	-1.0%	15.8µM*	-8.9%
CC(C)=CCC/C(C)=C/CO/N=C1/[C@H]2O[C@@H]2[C@@H](O)[C@H]2[C@H]1CCn1c(=O)n(-c3ccccc3)c(=O)n12	.	-0.1%[15.4 µM]	.	1.0%[15.4 µM]	.	.
N=c1c(C(=O)NCc2ccco2)cc2c(=O)n3ccccc3nc2n1Cc1ccc(Cl)cc1	i	-1.0%	-4.1%	-0.1%	3.16µM*	0.1%
O=C(Nc1ccc(SC(F)F)cc1)c1ccc2nccnc2c1	i	-1.8%	-10.7%	1.2%	12.6µM*	-7.6%
c1nc(N2CCNCC2)c2cc(-c3ccc4c(c3)OCO4)ccc2n1	i	0.7%	6.0%	0.6%	-4.7%	-3.8%
CCCCC/C=C\C[C@H](O)/C=C\c1cccc(C[C@H](O)CCCCO)n1	i	2.6%	-2.9%	-1.3%	-4.1%	-10.6%
COc1ccc(OC)c2c(=S)c3ccccc3[nH]c12	i	-5.0%	-17.4%	-0.9%	12.6µM*	-16.1%
O=c1c(O)c(-c2ccc(O)cc2)oc2cc(O)ccc12	i	-4.0%	-6.9%	0.4%	-26.7%	4.9%
COc1ccc(NC(=O)c2oc3ccccc3c2NC(=O)C(C)(C)C)cc1	i	0.6%	-4.1%	-0.2%	12.6µM*	5.5%
CN1CCN(C(=O)c2cc(-c3ccc(O)cc3)on2)CC1	i	-1.4%	-7.2%	-0.1%	-9.5%	-1.5%
COc1ccc(S(=O)(=O)N(C)CC(=O)O)cc1C	.	-1.1%	.	0.4%	.	.
Cc1cccn2c(=O)c3cc(C(=O)NCc4ccco4)c(=N)n(CCc4ccccc4)c3nc12	i	5.9%	-14.4%	-0.7%	1.58µM*	-4.7%
SMILES	TsaE inh	BRCT PPI green	Pol III holo inh	BRCT PPI red	Tau filament bind	Hsp90 Hop PPI
c1ccc(Cc2nnc3sc(-c4ccco4)nn23)cc1	i	1.7%	-5.5%	0.1%	15.8µM*	-0.7%
CN(C)CCCNC(=O)c1ccc(Cc2nc3ccccc3[nH]2)cc1	.	-2.2%	.	1.1%	.	.
CCOc1ccc(NC(C)=O)cc1	i	-2.3%[3.08 µM]	-0.3%	1.3%	7.0%	-5.2%
Oc1c(/C=N/c2ncn[nH]2)ccc2ccccc12	i	5.5%	2.2%	1.0%	12.6µM*	-6.0%
O=C(O)C1Nc2c(O)cccc2C2C=CCC12 (configuration not stated)	i	-13.3%	3.16µM*	-19.5%	12.6µM*	25.1µM*
Cc1ccc(N=Nc2c(O)ccc3cc(S(=O)(=O)O)ccc23)cc1	i	-2.2%[15.4 µM]	-7.6%[11.4 µM]	1.2%[15.4 µM]	3.16µM*	?
CCOC(=O)C1=C(CNCc2ccccc2Cl)NC(=O)NC1c1ccc2c(c1)OCO2 (configuration not stated)	i	7.3%	1.1%	-0.7%	15.8µM*	-11.7%
Cc1cccc(NC(=O)c2cc(-c3ccco3)nc3ccccc23)n1	i	2.0%	-5.8%	-1.6%	62.8%	1.6%
Nc1ncnc2c1nc(Sc1ccc(Cl)cc1)n2[C@@H]1O[C@H]2COP(=O)(O)O[C@@H]2[C@H]1O	i	-1.9%	5.7%	-1.7%	8.5%	-0.7%
CN1CCN(C(=O)c2cc3nc(-c4ccc(Cl)cc4)cc(C(F)(F)F)n3n2)CC1	i	-1.3%	0.9%[11.4 µM]	0.0%	2.51µM*	-5.7%[11 µM]
Brc1ccc2ncnc(Nc3ccc(N4CCOCC4)cc3)c2c1	i	-3.3%	-7.4%	-0.6%	15.8µM*	-28.8%
COc1ccc2nc(Nc3ccc4c(c3)OCO4)sc2c1	i	-3.5%	4.9%	-0.8%	12.6µM*	?
CCOC(=O)c1cc2c(=O)n3ccccc3nc2n(Cc2ccc(Cl)cc2)c1=N	i	-0.7%	-0.3%	0.3%	0.501µM*	-5.1%
O=S(=O)(O)c1ccc2cc(N=Nc3cc(S(=O)(=O)O)c4cccnc4c3O)ccc2c1	i	-2.0%[15.4 µM]	-17.9%[11.4 µM]	-0.3%[15.4 µM]	7.3%[11.4 µM]	?
Cc1cccn2c(=O)c3cc(C(=O)NCc4ccco4)c(=N)n(C(C)C)c3nc12	i	-2.2%	-17.0%	0.3%	90.3%	-6.7%
CC(=O)C1=C(C)NC(SCC(=O)c2cc(Cl)ccc2Cl)=C(C#N)C1c1ccco1 (configuration not stated)	i	5.5%	-15.1%	1.1%	91.7%	7.0%
N[C@H](Cc1ccc(O)c(I)c1)C(=O)O	i	.	2.8%	.	-1.3%	-2.8%
COc1ccc2[nH]cc(CCNc3nc(-c4ccccc4OC)nc4ccccc34)c2c1	i	0.1%	-4.4%	-1.8%	2.51µM*	-19.9%
c1coc(CN=C2NC(=NCc3ccco3)c3ccccc32)c1	i	5.4%	37.8%	-1.5%	10µM*	-6.3%
c1ccc(-c2cc(-c3nn4c(-c5ccco5)nnc4s3)c3ccccc3n2)cc1	i	-0.3%	-5.1%	-1.9%	0.631µM*	-11.9%
O=C(NCC1CCCO1)c1cc(-c2ccco2)nc2ccccc12 (configuration not stated)	i	-2.7%	31.6µM*	-0.2%	-3.1%	-1.6%
